# Inconclusive results are not listed. Calls of active or inactive are those of the source. Calls follow the shape of the dose curve; as a rule, active = well fitted inhibition curve with a large enough effect in the signal ratio, with a control signal flat; inconclusive = small, poorly fitted or top-dose-only effect, or effect the other way; inactive = flat fitted curve, though single readings scatter; the % refers to the signal ratio.
# Experiment: Confirmation Concentration-Response Assay for Identification of Small Molecule Antagonists of Stat Signaling Pathway
# Settings: SIE-bla cells, IL-6 stimulated, beta-lactamase ratio, 5 h; series mostly up to 38.3 µM
# From the text: NIH Molecular Libraries Screening Centers Network [MLSCN] NIH Chemical Genomics Center [NCGC] MLSCN Grant: None NCGC Assay Overview: This assay is a retest of actives identified from the Stat signaling pathway assay (PubChem AID 446). The Stat assay is cell-based and measures Interleukin 6 (IL-6) mediated modulation of a beta-lactamase reporter gene controlled by a STAT inducible element (SIE-bla cells, Invitrogen). IL-6 is a cytokine that signals via the JAK/STAT pathway and is implicated in cancer and inflammation. SIE-bla cells are induced by IL-6 at 40 pM EC50 and inhibited by the pan JAK inhibitor, 2-(1,1-Dimethylethyl)-9-fluoro-3,6-dihydro-7H-benz[h]-imidaz[4,5-f]isoquinolin-7-one, at approximately 10 nM IC50. Plated cells were incubated overnight and on the following day, stimulated with 40 pM IL-6 for 5 hrs. The assay was stimulated with an EC50 of IL-6 to retest inhibitors of STAT signaling.
# NCGC Assay Protocol Summary: Cells were trypsinized, washed in assay medium (AM, OPTI MEM with 0.5% fetal bovine serum, 0.1 mM nonessential amino acids, 1 mM sodium pyruvate, 10mM HEPES pH 7.3, 100U/ml penicillin, and 100 ug/ml streptomycin) and suspended at […] in AM. Approximately 2500 cells in 5 uL/well was dispensed into 1536-well plates and the cells were incubated overnight at 37 C. 23 nL of compound were delivered by a pin tool and 1 uL of IL-6 (40 pM final concentration in AM) was added. After plates were incubated at 37 C for 5 hrs, 1uL of detector mix (LiveBLAzerTM, Invitrogen) was added, the plates incubated at room temperature for 2.5 hrs, and fluorescence intensity at 460 and 530 nm emissions was measured at 405 nm excitation by an Envision (Perkin Elmer).
row,Compound,Potency
1,OCc1ccncc1.OCc1ccncc1.[Cl][Pt]([Cl])([Cl])[Cl],10 µM (active)
2,CCCCSc1nc(N)c(C#N)c(-c2cccs2)c1C#N,15.8 µM (active)
3,O=C1Nc2ccc(I)cc2/C1=C/c1cc(Br)c(O)c(Br)c1,12.6 µM (active)
4,COc1cc(/C=C\C(=O)N2CCCCC2=O)cc(OC)c1OC,12.6 µM (active)
5,CN(C)S(=O)(=O)c1ccc2c(c1)/C(=C/c1cc3c([nH]1)CCCC3)C(=O)N2,2.51 µM (active)
6,CCN(CC)CCNC(=O)c1cc(S(C)(=O)=O)ccc1OC,inactive
7,O=C(Nc1ccc(N2CCN(C(=O)c3ccccc3)CC2)c(Cl)c1)c1ccc(Br)o1,10 µM (active)
8,OC[C@@H]1CCC[C@H](n2cnc3c(=S)nc[nH]c32)O1,inactive
9,O=C(O)c1c(Br)c(Br)c(Br)c(Br)c1C1c2ccc(O)cc2Oc2cc(O)ccc21,7.94 µM (active)
10,ClC(=Nc1cccc2ccccc12)N(c1ccccc1)c1ccccc1,inactive
11,Cn1c(NCc2ccccc2)nc2c1c(=O)n(Cc1ccc(Br)cc1)c(=O)n2C,15.8 µM (active)
12,COc1ccc(C[C@@H]2C(=O)N[C@H](C)C(=O)N(C)[C@@H]3Cc4ccc(cc4)Oc4cc(ccc4O)C[C@H](C(=O)N[C@@H](C)C(=O)N[C@H](C)C(=O)N2C)N(C)C3=O)cc1,0.199 µM (active)
13,C=C1C(=O)O[C@@H]2[C@H]3O[C@]3(C)CCC=C(C)CC[C@@H]12,7.94 µM (active)
14,NS(=O)(=O)c1ccc(N=Nc2cc3ccccc3c(C(=O)O)c2O)cc1,6.31 µM (active)
15,C=C1C(=O)O[C@@H]2[C@@H]1CC/C(C)=C\CC[C@@]1(C)O[C@H]21,25.1 µM (active)
16,COc1cccc2c1[C@H](CO)N1[C@H](C#N)[C@@H]3C[C@H](C(=O)O)[C@@H]([C@@H]1C2)N3C,10 µM (active)
17,CSc1ncnc2c1ncn2CC(=O)[C@H]1CC[C@H]2[C@H]3CCC4=CC(=O)CC[C@@]4(C)[C@@H]3CC[C@@]12C,2.51 µM (active)
18,CCOC(=O)c1[nH]c2cc3c(cc2c1NC(=O)CN1CCc2ccccc2C1)OCO3,15.8 µM (active)
19,CC1CCN(CC[S-])CC1.O.O.[Cl][Pt],25.1 µM (active)
20,CCC(=O)Nc1nc(C)c(Oc2ccccc2)c(=O)[nH]1,inactive
21,O=C1C(SCCO)=C(SCCO)C(=O)c2ccccc21,6.31 µM (active)
22,O=C(O)CCc1c2ccc(=O)c(O)c-2oc2c(O)c(O)ccc12,10 µM (active)
23,NCCSc1nc2ccccc2s1,7.94 µM (active)

# From PubChem BioAssay AID922 (National Center for Advancing Translational Sciences (NCATS), 2007)
